Lassa entry inh – Lassa virus entry inhibition | Lassa virus pseudotype entry inhibition, cell reporter | Potency, µM (doses to about 37.9 µM), without a hit: top-dose activity change, negative = inhibition, hits mostly inhibitors | 300,000 tested, 1.2% active; calls by dose curve; tested in HEK293 cells; further: potency means the concentration at half of the fitted maximal effect; on the % scale 0 is the no-effect control and ±100 the full control effect; nearly all actives have a fitted effect of over 50% in size
CHX counter – counter-screen for Shiga toxin inhibitors: cycloheximide protein synthesis inhibition; cell reporter, cycloheximide protein synthesis inhibition counterscreen; max response, %; 300,000 tested, 12% active; in the data active means max response mostly above about 13%, no sharp cut-off; inactive means mostly below about 14%; further: read at 38.3 µM for the half of the compounds with a filed dose; 0% is about no effect
Shiga inhibitor – inhibitors of Shiga toxin in Vero cells; inhibition, % at 38.7 µM; Vero cells, Shiga toxin protein synthesis inhibition reporter; 290,000 tested, 9.2% active; in the data active means inhibition mostly above about 28%, no sharp cut-off; inactive means mostly below about 43%; further: 0% is about no effect
Pf growth 96h – inhibits malaria parasite growth, 96 h | Potency, µM (series often up to 28.7 µM), for the others: top-dose activity change, negative = inhibition, most hits filed as inhibitors | 320,000 tested, 6.9% active | P. falciparum luciferase reporter growth, 96 h; further: potency means the concentration at half of the fitted maximal effect; on the % scale 0 is the no-effect control and ±100 the full control effect
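Luminescence readout: decreased luciferase signal marks inhibited growth of reporter-expressing P. falciparum in infected red cells (2% hematocrit, 0.05% parasitemia final), exposed to compound two generations (96 h, 37 C, 5% CO2).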
Marburg entry inh – Marburg virus entry inhibition; Marburg virus pseudotyped entry inhibition, cell reporter; Potency, µM (doses to about 37.8 µM), without a hit: at the highest dose activity change, negative = inhibition, usual class: inhibitors; 300,000 tested, 1.8% active; calls by dose curve; tested in HEK293 cells; further: potency means the concentration at half of the fitted maximal effect; on the % scale 0 is the no-effect control and ±100 the full control effect
Pf growth 48h – inhibits P. falciparum growth in the first generation, 48 h; P. falciparum luciferase growth in erythrocytes, 48 h; Potency, µM (series often up to 28.7 µM), for inactives: top-dose activity change, negative = inhibition, hits mostly inhibitors; 310,000 tested, 5.9% active; further: potency means the concentration at half of the fitted maximal effect; on the % scale 0 is the no-effect control and ±100 the full control effect
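A one-generation exposure of luciferase-tagged malaria parasites in RPMI 1640/Albumax erythrocyte culture, 37 C and 5% CO2. Inhibition is inferred from decreased luminescence after adding detection reagent.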
Active calls of the source: *; ? = inconclusive; . = not tested or not shown; + = active, no number; ! = repeats disagree; [ ] = another dose, or the depositor's remark. Most compounds without a hit are left out; they make up all but 19% or so of the library. Unless noted, the call rests on the fitted dose curve; in most records, active means well fitted inhibition curve with a large enough effect; inconclusive means small, poorly fitted or top-dose-only effect, or another doubt; inactive means no such curve, though single readings can be large or run the other way.

SMILES	Lassa entry inh	CHX counter	Shiga inhibitor	Pf growth 96h	Marburg entry inh	Pf growth 48h
CCOc1cc(CNc2ccc3c(c2)OCCO3)cc(Br)c1OCC(N)=O	-19%	20*	29	?	-22%	?
COc1cccc(Nc2ccc(C(=O)O)cc2N)c1	14%	62*	74*	?	?	152%
Cc1cccc(NC(=S)NC(=O)Cc2ccccc2)c1C	?	8	15*	-5%	11%[46.1 µM]	?
COc1ccc(NC(=S)NNC(=O)c2cccs2)cc1	6%	27*	46*	5%	38%	32%
N#CC1=C(N)C(C#N)(C#N)[C@H](c2cccnc2)[C@H]2CN(C(=O)OCc3ccccc3)CC=C12	?	-4	-6	13µM*	-26%	?
CCOC(=O)c1ccc(NC(=S)NCCCN2CCN(C3CCCCC3)CC2)cc1	?	3	-17	?	?	?
Oc1c(CN2CCN(c3ccccn3)CC2)cc(Cl)c2cccnc12	13µM*	14*	7	.	7.1µM*	2.3µM*
Cc1cc(C)cc(-n2c(SCC(=O)NCc3ccc(F)cc3)nc3c([nH]c4ccccc43)c2=O)c1	16%[46.1 µM]	.	.	.	.	.
O=[N+]([O-])c1ccccc1CNCCO	.	.	.	117%	.	35%
N#CCSc1nccc(/C=C/c2ccccc2)n1	24%	42*	40*	?	-24%[46.1 µM]	20%
COc1c(C)cc(Br)cc1C(=O)Nc1ccccc1N1CCN(C(=O)c2ccccc2)CC1	?	-3	-1	-3%	-17%[46.1 µM]	?
COc1ccc(NC(=O)C2Cc3ccccc3C(=O)O2)cc1 (stereo not given)	.	12*	26	87%	.	44%
COc1ccc(C(C(=O)NC2CCCCC2)N(C(=O)c2cccs2)c2ccc3c(c2)OCO3)cc1 (stereo not given)	?	-3	-11	?	?	?
O=C(CP(=O)(c1ccccc1)c1ccccc1)Nn1cnnc1	-4%	49*	99*	26%	-2%	-21%
Clc1ccccc1Cn1c(/C=C/c2ccco2)nc2ccccc21	3%	90*	132*	?	?	?
COc1ccc(OC)c2c1sc(=NC(=O)c1cccc(N3C(=O)CCC3=O)c1)n2C	.	-3	-2	?	6%	?
COC(=O)[C@H](c1ccccc1Cl)N1CCc2sccc2C1	.	-2	5	8.3µM*	.	12µM*
CCOC(=O)CN1C(=O)CN(c2ccc(C)cc2)C1=O	29%	29*	50*	-1%	1%	83%
CCC(=NCc1ccco1)c1c(C(F)(F)F)[nH]n(-c2nc3ccccc3s2)c1=O	?	45*	52*	72%	-1%	.
O=C(c1ccncc1)c1ccc(NS(=O)(=O)c2ccc(Br)s2)cc1	20%	-1	12	-25%	0%	19%
S=C1SCN(Cc2ccccc2)CN1Cc1ccccc1	.	-1	-1	6%	.	?
CC(C)(C)NC(=O)/C=C/c1ccc(C(F)(F)F)cc1	11%	76*	96*	61%	25%	62%
CCOC(=O)c1ccc(NC(=S)N(CCCN2CCCCC2)Cc2ccco2)cc1	-17%	-3	-9	2%	13µM*	?
C/C(Cn1nnc2ccccc21)=N\NC(=O)c1cccc(Br)c1	21%	24*	+	?	5%	13%
Nc1nc2ccccc2n1CCOc1ccc(Cl)cc1	1%	-4	.	?	?	?
SMILES	Lassa entry inh	CHX counter	Shiga inhibitor	Pf growth 96h	Marburg entry inh	Pf growth 48h
COc1ccccc1NS(=O)(=O)c1cc(C(=O)NCCN2CCOCC2)ccc1Cl	11%	-2	-15	10µM*	1%	8%
Cc1ccc(NC(=O)c2nc(S(C)(=O)=O)ncc2N(Cc2cccc(F)c2)Cc2ccco2)cc1C	-4%[46.1 µM]	.	.	.	?	.
O=S(=O)(Nc1ccccn1)c1ccc(Cl)cc1	3%	-2	-7	.	0%	0%
O=C(Nc1ccc(Oc2cccc(C(F)(F)F)c2)nc1)c1cccs1	-10%[46.1 µM]	4	7	?	?	1.7µM*
Cn1c(=O)c(C(=O)CN2CCN(Cc3ccc4c(c3)OCO4)CC2)c(N)n(Cc2ccccc2)c1=O	.	-3	-3	-1%	.	-22%
CCOC(=O)Nc1ccc(Cc2ccncc2)cc1	.	26*	29	?	-3%[46.1 µM]	34%
Cc1ccccc1NC(=O)N1CCCC(c2nc(-c3ccc(C(C)C)cc3)no2)C1 (stereo not given)	?	26*	-1	-8%	?	-15%
Cc1cc(C)nc(Nc2n[nH]c(-c3ccc(C(C)(C)C)cc3)n2)n1	-1%	-2	-5	6%	?	?
Cc1cc(C)cc(N(C(=O)c2ccccn2)C(C(=O)NC2CCCCC2)c2cccs2)c1 (stereo not given)	-25%	8	18	?	?	?
COC(=O)[C@@H](C)NC(=O)c1ccc2oc(CCc3ccccc3)nc2c1	.	51*	31*	-22%	.	41%
Cc1cc(N(C)Cc2ccccc2)nc2cc(O)ccc12	15%	20*	44*	3%	6%	1.7µM*
COc1ccc2[nH]c(=O)c3c(c2c1)OC(C)(C)C=C3	-14%	5	-10	.	-6%	-15%
Cc1ccc(-n2ncc3c(NNC(=O)c4ccco4)ncnc32)cc1Cl	.	57*	84	?	.	25%
Cc1ccc(C2=NS(=O)(=O)N(C)C(C(=O)Nc3ccc(F)cc3F)=C2)cc1	.	10	16*	19%	.	33%
CCCC(=O)Nc1nc(C)c(-c2csc(Nc3cc(OC)ccc3OC)n2)s1	.	0	-7	?	.	?
COC(=O)CCC(=O)COc1ccccc1C#N	6%	27*	62*	34%	0%	104%
COCCCNC(=O)c1ccc(Cn2c(=O)[nH]c3ccccc3c2=O)cc1	-26%	-4	-9	-19%	-27%	33%
COc1ccc(NC(=O)c2oc3ccc(S(=O)(=O)N4CCC5(CC4)OCCO5)cc3c2C)cc1	?	9	11	74%	21µM*!	3.7µM*
Cc1c(NC(=O)COC(=O)CSc2ccc([N+](=O)[O-])cc2)c(=O)n(-c2ccccc2)n1C	-6%	.	.	?	12%	-28%
CC(=O)c1cccc(NS(=O)(=O)c2c(C)noc2C)c1	2%	-2	-6	?	-28%	14%
Cc1nnc(NC(=O)CSCc2ccccc2)s1	.	4	0	-2%	.	39%
